Source: PubChem
Shown are actives, neighbours in structure and some others; about 12% of the full set was active somewhere.
Sm TGR block: blocks Schistosoma mansoni thioredoxin glutathione reductase; Q962Y6; purified TGR, DTNB reduction, TNB absorbance 405 nm; Potency, µM (titrated, usually from 114 µM), without a hit: at the top dose activity change, negative = inhibition, most hits filed as inhibitors; 3% of 360,000 active; AID 485364; note: % is set by controls: 0 for no effect and ±100 for the full control effect; nearly all actives have a fitted effect of over 60% in size
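First, TGR (20 nM dispensed) and NADPH were mixed with compound. Second, a 15 min room-temperature incubation followed. Third, further NADPH and then DTNB were added to start the reaction. Finally, TNB absorbance was monitored kinetically.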
AmpC detergent: AmpC beta-lactamase inhibition with detergent present; Potency, µM (highest dose often 114 µM), for the others: at the top dose activity change, negative = inhibition, actives largely listed as inhibitors; 0.041% of 370,000 active; AmpC hydrolysis of nitrocefin, absorbance 480 nm, 0.01% Triton; P00811;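 note: 0% = no-compound wells and -100% = no-enzyme wells; nearly all actives have a fitted effect of over 25% in size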
Target sequence (P00811 whole entry, looked up): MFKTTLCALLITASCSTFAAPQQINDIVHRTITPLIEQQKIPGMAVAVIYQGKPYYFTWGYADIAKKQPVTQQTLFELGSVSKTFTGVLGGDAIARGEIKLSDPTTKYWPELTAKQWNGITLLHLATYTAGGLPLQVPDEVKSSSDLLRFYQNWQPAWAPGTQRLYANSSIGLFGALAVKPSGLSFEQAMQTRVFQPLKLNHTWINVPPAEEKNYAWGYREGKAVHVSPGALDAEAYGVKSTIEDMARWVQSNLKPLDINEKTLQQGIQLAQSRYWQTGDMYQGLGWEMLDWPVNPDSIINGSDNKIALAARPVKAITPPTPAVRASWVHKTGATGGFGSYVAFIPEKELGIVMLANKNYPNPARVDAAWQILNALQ
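AmpC (5.3 nM in the dispensed reagent) in 20 mM phosphate pH 7.0 with 0.01% (detergent screen) or 0.0001% Triton X-100 was preincubated with compounds for 15 min at room temperature. Nitrocefin was then added from an 800 uM solution, and hydrolysis was followed at 480 nm.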
SARS PLpro yeast: blocks SARS-CoV papain-like protease in a yeast assay; S. cerevisiae expressing SARS-CoV PLpro, growth rescue; Potency, µM (doses to about 32.9 µM), without a hit: at the highest dose activity, positive = growth rescue, most hits filed as activators; 0.19% of 330,000 active; AID 485353; calls by dose curve; note: 0% is about no effect; nearly all actives have a fitted effect of over 55% in size
Pf growth 96h: inhibits malaria parasite growth, 96 h | P. falciparum luciferase reporter growth, 96 h | Potency, µM (top dose mostly 28.7 µM), without a hit: at the highest dose activity change, negative = inhibition, actives largely listed as inhibitors | 6.9% of 320,000 active; note: % is set by controls: 0 for no effect and ±100 for the full control effect
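Delayed-death screen, second-generation endpoint: infected erythrocytes, 2% hematocrit, 0.05% parasitemia final; 96 hours at 37 C, 5% CO2; luciferase detection reagent; luminescence decrease equals reduced growth.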
AmpC no deterg: inhibitors of E. coli AmpC beta-lactamase without detergent | AmpC nitrocefin hydrolysis, absorbance 480 nm, 0.0001% Triton | 0.52% of 330,000 active | Potency, µM (titrated, usually from 57.1 µM), without a hit: top-dose activity change, negative = inhibition, actives largely listed as inhibitors;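 note: plate controls were no compound for no effect and no enzyme for full effect; nearly all actives have a fitted effect of over 20% in size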
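20 mM phosphate pH 7.0 + 0.01% (detergent screen) or 0.0001% Triton X-100; 5.3 nM AmpC reagent; cpd preinc 15 min RT; nitrocefin (800 uM stock) to start; A480 q20 s × 4 min; Activity was normalised to no-enzyme and no-compound control wells.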
Pf growth 48h: inhibits P. falciparum growth in the first generation, 48 h; P. falciparum luciferase growth in erythrocytes, 48 h; Potency, µM (top dose mostly 28.7 µM), for inactives: top-dose activity change, negative = inhibition, actives largely listed as inhibitors; 5.9% of 310,000 active; note: % is set by controls: 0 for no effect and ±100 for the full control effect
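Luciferase-expressing P. falciparum in infected erythrocytes (2% hematocrit, 0.1% parasitemia final) in RPMI 1640/0.5% Albumax were exposed to compound for 48 hours at 37 C, 5% CO2; growth read as luminescence.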
* marks the source's active call; other numbers are inactive results. Unless noted, calls come from the whole dose curve; as a rule, active = well fitted curve in the direction sought with a large enough effect; inconclusive = small, poorly fitted or top-dose-only effect, or another doubt; inactive = no such curve, though single readings can be large; an effect the other way counts as inactive or inconclusive. Potency is the fitted concentration of half-maximal effect.

Cc1cc(C)n(-c2nc3ccccc3nc2N2CCC(C)CC2)n1 was read as Sm TGR block 7%, AmpC detergent -2%, SARS PLpro yeast -43%, AmpC no deterg 71% and Pf growth 48h 9.3µM*.
For CC(=O)c1c(C)[nH]c(C(=O)Nc2ccc(Cl)cc2)c1C the results were Sm TGR block -16%, AmpC detergent inconclusive, SARS PLpro yeast 1%, Pf growth 96h -20%, AmpC no deterg -14% and Pf growth 48h inconclusive.
`O=C(c1cnccn1)N1CCCC(N2CCN(c3cccc(Cl)c3)CC2)C1` (centres undefined) gave Sm TGR block 89µM*, AmpC detergent 8%, SARS PLpro yeast 2%, Pf growth 96h 36%, AmpC no deterg 24% and Pf growth 48h -3%.
`C=C(C)COc1ccc(-c2nc(N)ncc2-c2ccc(Br)cc2)c(O)c1` gave Sm TGR block inconclusive, AmpC detergent inconclusive, SARS PLpro yeast -5%, Pf growth 96h inconclusive, AmpC no deterg -29% and Pf growth 48h 8.3µM*.
Screening CCOC(=O)Cc1csc(NC(=O)Nc2ccc(Cl)cc2)n1 returned Sm TGR block -7%, AmpC detergent -1%, SARS PLpro yeast 0%, Pf growth 96h inconclusive, AmpC no deterg -46% and Pf growth 48h inconclusive.
Screening COCCNC(=O)CCCn1c(=O)[nH]c2ccsc2c1=O returned Sm TGR block -5% and AmpC detergent 7%.
CC(=O)N1CCc2cc(S(=O)(=O)NCc3ccc(C)cc3)ccc21 was read as Sm TGR block 3%, AmpC detergent -1%, SARS PLpro yeast 4%, Pf growth 96h inconclusive, AmpC no deterg -4% and Pf growth 48h 28%.
For COc1ccc(N(CC(=O)N2CCCCC2)S(=O)(=O)c2ccccc2)c(OC)c1 the results were Sm TGR block -7%, AmpC detergent 3%, SARS PLpro yeast 11%, Pf growth 96h inconclusive, AmpC no deterg 8.9µM* and Pf growth 48h inconclusive.
`O=C(CC1SC2=NCCN2C1=O)Nc1ccc(Br)cc1` (centres undefined) gave Sm TGR block 2%, AmpC detergent -7%, SARS PLpro yeast 4%, AmpC no deterg -14% and Pf growth 48h -14%.
`Cc1ccccc1CS(=O)(=O)c1ncc(Cl)c(C(=O)Nc2nnc(C(C)C)s2)n1` gave Sm TGR block 20µM* and AmpC detergent 10%.
Screening O=C(Nc1ccccc1)Nc1nc(-c2ccc(F)c(F)c2)cs1 returned Sm TGR block 2%, AmpC detergent -4%, SARS PLpro yeast -1%, Pf growth 96h 13µM*, AmpC no deterg -44% and Pf growth 48h 12µM*.
For COc1ccccc1C(CNC(=O)c1ccc(OCc2c(C)noc2C)cc1)N1CCCC1 (centres undefined) the results were Sm TGR block inconclusive, AmpC detergent -3%, SARS PLpro yeast 0%, Pf growth 96h 10µM*, AmpC no deterg 9% and Pf growth 48h 10µM*.
Screening Cc1cccc2cc(C(c3nnnn3C(C)(C)C)N(Cc3ccco3)CC3CCCO3)c(=O)[nH]c12 (centres undefined) returned Sm TGR block -1%, AmpC detergent -8%, SARS PLpro yeast 1%, Pf growth 96h inconclusive, AmpC no deterg 69% and Pf growth 48h 12µM*.
For O=C(Nc1cc(S(=O)(=O)N2CCOCC2)ccc1Cl)c1ccc(=O)[nH]c1 the results were Sm TGR block -3%, AmpC detergent -16%, SARS PLpro yeast -2%, Pf growth 96h 1%, AmpC no deterg -8% and Pf growth 48h 31%.
For CCC(=O)N1CCC2(CC1)Oc1ccc(Cl)cc1C(=O)C21CC(c2ccc(Cl)cc2)=NO1 (centres undefined) the results were Sm TGR block -12%, AmpC detergent -8%, SARS PLpro yeast -3%, Pf growth 96h inconclusive, AmpC no deterg 143% and Pf growth 48h inconclusive.
Screening CCc1ccc(C(=O)/C=C/c2ccc([N+](=O)[O-])o2)cc1 returned Sm TGR block 3.2µM*, AmpC detergent 0%, SARS PLpro yeast -35%, Pf growth 96h 20% and AmpC no deterg -22%.
Cc1ccc(CN(C)C2CCN(C)CC2)cc1 was read as Sm TGR block 4%, AmpC detergent -6%, SARS PLpro yeast 7%, Pf growth 96h inconclusive, AmpC no deterg -10% and Pf growth 48h 12%.
C[N+](C)(C)CC[N+]1(C)Cc2c(Cl)c(Cl)c(Cl)c(Cl)c2C1 was read as Pf growth 96h 0.24µM* and Pf growth 48h -10%.
Screening Cc1cccc(NC(=O)CSc2nc(-c3cccs3)cc(C(F)(F)F)c2C#N)c1C returned Sm TGR block 19% and AmpC detergent 14%.
`COc1ccc(C(=O)/C=C/C(=O)N(CC(=O)NCCC(C)C)Cc2cccs2)c(O)c1` gave Sm TGR block 2.8µM*, AmpC detergent 1%, SARS PLpro yeast -1%, Pf growth 96h 6%, AmpC no deterg 56% and Pf growth 48h inconclusive.
Screening O=C1N(Cc2ccccc2Cl)c2ccccc2C1(O)c1c[nH]c2ccccc12 (centres undefined) returned Sm TGR block 5% and AmpC detergent 5%.
Cc1oc(-c2ccccc2)nc1Cn1cccc1C1=NC(c2ccccc2)CO1 (centres undefined) was read as Sm TGR block 14%, AmpC detergent 2%, SARS PLpro yeast -16%, Pf growth 96h 5.2µM*, AmpC no deterg 10% and Pf growth 48h inconclusive.
CCOc1cnn(-c2cc(Oc3ccc(C)cc3)ncn2)c(=O)c1Cl was read as Sm TGR block 1%, AmpC detergent 2%, SARS PLpro yeast 5%, Pf growth 96h inconclusive and AmpC no deterg 22%.
Screening CNC(=O)/C(C#N)=C/c1c(N2CCN(c3ccc(OC)cc3)CC2)nc2c(C)cccn2c1=O returned Sm TGR block 5%, AmpC detergent 4%, SARS PLpro yeast 1%, Pf growth 96h inconclusive, AmpC no deterg 130% and Pf growth 48h inconclusive.
For Oc1c(Br)cc(C2N=C(c3ccccc3)NO2)cc1Br (centres undefined) the results were Sm TGR block 50µM*, AmpC detergent -7%, SARS PLpro yeast -14%, Pf growth 96h 71%, AmpC no deterg -20% and Pf growth 48h -4%.
